High-throughput results as filed in PubChem.
AMA1-RON2 inh = disrupts binding of P. falciparum AMA1 to RON2; AlphaScreen AMA1-biotinylated RON2 peptide binding; Potency, µM (highest dose often 58.2 µM), without a hit: top-dose activity change, negative = inhibition, hits mostly inhibitors; actives 0.2% (n = 360,000); AID 720542;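 note: 0% = vehicle wells and -100% = peptide control; nearly all actives have a fitted effect of over 45% in size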
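AMA1 (3D7) with his tag at 25 nM final met compounds first, then biotinylated RON2 peptide at 25 nM; detection used donor plus acceptor beads, 10 µg/mL apiece, read by AlphaScreen after 30 min at room temperature.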
Pf growth 48h = inhibits P. falciparum growth in the first generation, 48 h; P. falciparum luciferase growth in erythrocytes, 48 h; Potency, µM (series often up to 28.7 µM), without a hit: at the highest dose activity change, negative = inhibition, hits mostly inhibitors; actives 5.9% (n = 310,000); AID 504832
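In quantitative HTS format, infected erythrocytes bearing luciferase-reporter parasites were treated for a single generation at 37 C. Luminescence after adding detection reagent served as the growth measure.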
Pf growth 96h = inhibits malaria parasite growth, 96 h; P. falciparum luciferase reporter growth, 96 h; Potency, µM (series often up to 28.7 µM), for the others: at the top dose activity change, negative = inhibition, usual class: inhibitors; actives 6.9% (n = 320,000)
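Plates of compound plus infected erythrocytes (2% hematocrit, 0.05% parasitemia final) incubate 96 hours, 37 C, 5% CO2. Detection reagent added; reduced luminescence from the parasites' luciferase reporter flags inhibition.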
HCV inhibitor = HCV inhibition | Huh7.5.1 HCVcc-Cre infection, luciferase reporter, 44 h | AID 651820 | actives 3.4% (n = 340,000) | Potency, µM (titrated, usually from 41.8 µM), without a hit: top-dose activity change, negative = inhibition, most hits filed as inhibitors
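1,000 cells/well; 4 h culture; + compound; + HCVcc-Cre (~0.5 moi); 44 h; luciferase substrate, RT 15 min; read 15 sec.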
* = called active by the depositor; ? = inconclusive; . = no result given; [ ] = another dose, or the depositor's remark. The list is not random: actives were taken first. Their share in the collection is about 11%. Calls come from the whole dose curve; as a rule, active = well fitted curve in the direction sought with a large enough effect; inconclusive = small, poorly fitted or top-dose-only effect, or another doubt; inactive = no such curve, though single readings can be large; an effect the other way counts as inactive or inconclusive. Unless noted, % is set by controls: 0 for no effect and ±100 for the full control effect; potency is the fitted concentration of half-maximal effect.

SMILES	AMA1-RON2 inh	Pf growth 48h	Pf growth 96h	HCV inhibitor
COC(=O)[C@H](CC(C)C)NC(=O)CC[C@H]1O[C@@H](n2cc(C)c(=O)[nH]c2=O)C[C@@H]1O	3.5%	.	.	.
CC(C)CCN(Cc1ccco1)S(=O)(=O)c1ccc(-c2ccc(=O)[nH]n2)s1	-7.7%	-6.1%	11.4%	?
CCOC(=O)c1c(-n2c(C)cc(C=O)c2C)sc2c1CCCC2	-15.2%	?	?	?
C#CCOCCOCCOCCNc1nc(N2CCN(C(=O)[C@H](Cc3cc4ccccc4[nH]3)n3cc([C@@H](N)CC(C)C)nn3)CC2)nc(N2CCN(C(=O)[C@H](Cc3cc4ccccc4[nH]3)n3cc([C@@H](N)CC(C)C)nn3)CC2)n1	-24.4%	2.62µM*	4.15µM*	11.6%
N#Cc1cn(CCOc2ccccc2F)c2ccccc12	-1.4%	2.94µM*	.	-16.9%
COc1ccc(N2C(=O)CC(Sc3nc4c(cc3C#N)CCC4)C2=O)cc1 (stereo unspecified)	5.1%	29.2%	51.3%	11.4%
Cc1ccc(C)n1-c1ccc(N(C)C)cc1	28.2µM*	14.3%	?	-27.4%
CC(C)CC(O)(c1ccccc1)C(CN1CCOCC1)c1ccccc1 (stereo unspecified)	5.1%	0.0%	11.4%	5.9%
Cc1cnc(C(=O)Nc2ccc(S(=O)(=O)NCC(C)C)cc2)cn1	0.0%	?	9.28µM*	-10.7%
Cc1cc(NC(=O)CCCSc2nc(-c3ccco3)cc(C(F)(F)F)n2)no1	6.0%	-4.5%	.	2.3%
CCCCOc1cc(C)nc(NCc2ccccc2)n1	30.0%	13.1µM*	?	-8.7%
Cc1cc(CNC(=O)CC2C(=O)NCCN2CC(c2ccccc2)c2ccccc2)on1 (stereo unspecified)	2.4%	1.5%	14.7µM*	12.2%
COc1ccc(-c2cc(C(=O)OCC(=O)c3ccc(C)c([N+](=O)[O-])c3)c3ccccc3n2)cc1	6.2%	5.3%	-43.0%	?
COc1cccc(C2=NC(C)(C)NC(c3ccccc3O)C2)c1 (stereo unspecified)	-17.9%	9.28µM*	0.0%	-28.8%
CN(CC(=O)NC(=O)NC1CCCCC1)CC(=O)Nc1ccc(OC(F)(F)F)cc1	72.9%	5.22µM*	?	-10.3%
COc1nnc(-c2ccc(C(=O)N3C[C@@H]4C[C@H](C3)c3cccc(=O)n3C4)cc2)c2ccccc12	-4.8%	?	2.62µM*	-7.9%
CCOc1cc(C2CC(=O)c3c(ccc4ccccc34)N2)ccc1O (stereo unspecified)	-4.3%	0.6%	1.04µM*	-17.9%
Cc1cc(C(=O)Nc2c(F)cc(F)cc2Br)cs1	10.3%	2.9%	14.7µM*	4.9%
CC1CC(C)CN(C(=O)CCC(=O)Nc2nnc(C3CCCCC3)s2)C1 (stereo unspecified)	-5.0%	?	?	23.7%
CCN1C[C@@H]2[C@@H]3C(=O)N(C)C(=O)[C@@H]3[C@](Cc3ccccc3)(C1=O)N2C(=O)c1ccc(Br)cc1	-0.6%	.	.	3.3%
CC(C)CC1Nc2ncnc(N3CCCCC3)c2N(Cc2ccccc2)C1=O (stereo unspecified)	-4.9%	11.7µM*	?	8.8%
O=C(O)C(Cc1cn[nH]n1)=NO	11.5%	3.1%	23.2%	-17.7%
COc1ccc(NC(=O)CS(=O)(=O)c2cn(CC(=O)N3CCOCC3)c3ccccc23)cc1OC	3.1%	-23.2%	7.38µM*	12.1%
CCCCOC(=O)c1ccc(NC(=O)C(CCS(C)(=O)=O)NC(C)=O)cc1 (stereo unspecified)	13.4%	56.2%	5.22µM*	-0.5%
CCCN(CCC)C(=O)c1ccc2nc(-c3ccc(OC)c(OC)c3)c(-c3ccc(OC)c(OC)c3)nc2c1	29.2%	7.38µM*	17.0%	?
SMILES	AMA1-RON2 inh	Pf growth 48h	Pf growth 96h	HCV inhibitor
COc1cc(/C=C2\CCC(C3CCCC3)C2=O)ccc1OC(C)C (stereo unspecified)	8.9%	2.08µM*	?	4.2%
O=C(N/N=C/C(Cl)=C/c1ccccc1)c1ccccc1F	-4.4%	-34.8%	?	-2.9%
CC(=O)c1c(C)[nH]c(C(=O)CN2CCN(S(=O)(=O)c3ccc(C(C)C)cc3)CC2)c1C	-8.8%	11.7µM*	11.7µM*	?
COc1ccc(NCC(=O)Nc2cccc(S(=O)(=O)N3CCCC3)c2)cc1Cl	-21.5%	.	.	10µM*
Cc1nonc1NC(=O)CSc1nc2c(C)cccc2cc1C#N	16.5%	?	10.4µM*	?
COc1ccc(C(CNC(=O)c2ccc(S(=O)(=O)N3CCOCC3)cc2)N2CCCCC2)cc1 (stereo unspecified)	1.3%	?	28.5%	4.8%
CC(C)(C)OC(=O)NCc1ccc(NC(=O)c2nc[nH]c2C(=O)NCCCNC(=O)c2[nH]cnc2C(=O)Nc2ccc(CNC(=O)OC(C)(C)C)cc2)cc1	148.2%	.	.	3.9%
CCOc1ccc(N(CC(=O)N2CCN(c3ccccc3F)CC2)S(=O)(=O)c2c(C)noc2C)cc1	3.8%	?	-4.7%	13.3%
O=C(CCN1CCN(Cc2ccccc2)CC1)NNC(=O)Nc1cccc(Cl)c1	72.1%	?	156.0%	-9.7%
Cc1cc(C)nc(NCc2ccc(Cl)cc2)n1	-10.7%	?	0.0%	7.2%
CCOc1ccc2c(c1)c(N=O)c(O)n2C	-21.1%	1.2%	?	-0.6%
NS(=O)(=O)c1ccc(S(=O)(=O)N(Cc2ccccc2F)CC2CCCO2)cc1 (stereo unspecified)	-0.2%	?	13.1µM*	3.4%
O=C(C1CCN(S(=O)(=O)N2CCC3(CC2)OCCO3)CC1)N1CCN(Cc2ccccc2)CC1	6.5%	50.6%	?	4.2%
COc1ccc(CCNC(=O)CC(Cc2ccc(C)cc2)C(=O)O)cc1OC (stereo unspecified)	-4.7%	-1.3%	14.3%	7.9%
CCOC(=O)C1(C)NC(c2ccco2)C2C(=O)N(CC)C(=O)C21 (stereo unspecified)	-5.9%	-3.0%	2.94µM*	13.8%
COc1ccc(C(=O)OCCN2CCN(C3=NS(=O)(=O)c4ccccc43)CC2)cc1OC	11.6%	-17.0%	8.28µM*	2.1%
Cc1cc2nc(C3CCN(CC4COc5ccccc5O4)CC3)[nH]c2cc1C (stereo unspecified)	-12.9%	13.1µM*	6.4%	?
C=CCC[C@H](CCCCC)OC(=O)/C=C/[C@@H](O)[C@H](O)C[C@@H](O)CC=C	9.6%	.	.	.
CC(C)Cc1ccc(C(C)NC(=O)c2ccc(=O)[nH]c2)cc1 (stereo unspecified)	-0.5%	11.6%	134.7%	-23.5%
O=C1CC(c2ccccc2)CC(=O)N1c1ccc(C(F)(F)F)cc1	-9.7%	-4.3%	26.5%	-2.7%
O=Cc1c(Cl)nc2ccccn2c1=O	0.0%	15.2%	-12.4%	10µM*
Oc1ccc(F)c2cccnc12	66.7%	?	14.7µM*	?
Cc1nc2ccc(C(=O)N(C)Cc3ccco3)cn2c1N(C)CC1CCCCC1	-16.4%	.	.	.
O=C(NC(=S)Nc1ccc2c(c1)C(=O)c1ccccc1C2=O)c1ccc(F)cc1	.	173.0%	204.6%	5.1%
Cc1ccc(NC(=O)CCl)cc1S(=O)(=O)N1CCCCCC1	11.2%	-5.7%	9.28µM*	?
O=C(c1ccc(Cn2c(=O)[nH]c3ccccc3c2=O)cc1)N1CCN(c2ccccc2)CC1	6.6%	?	3.29µM*	20.0%
CCOC(=O)c1sc(NC(=O)c2ccc(S(=O)(=O)N(C)C)cc2)cc1C	-9.3%	.	5.22µM*	11.2µM*
Oc1[nH]c2ccccc2c1N=Nc1nc2ccccc2s1	5.5%	.	297.3%	-4.0%
COc1cc(CCC(=O)OCC(=O)Nc2cc(S(=O)(=O)N3CCOCC3)ccc2Cl)cc(OC)c1OC	32.4%[11.6 µM]	.	.	23.5%
